Reference: PubChem BioAssay (NCI)
Compounds without any hit were thinned out: in the full panel of roughly 83,000, 20% have a hit.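 How to read the values: 0–100, growth inhibition (40 = 60% inhibited); 0, no net growth; -100 to 0, cell death (-40 = 40% of starting cells died; -100 = all dead).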 Values without a mark were called inactive. The source made the active and inactive calls. How the source made its calls: active means growth percent below 10; inactive means the rest.

Assays:
Assay in all cases: NCI-60 one-dose screen, 48 h (100 = growth as untreated, 0 = no growth, -100 = all killed)
Conditions in all cases: 10 µM unless noted
[1] = system: T-47D breast
[2] = system: BT-549 breast
[3] = system: MDA-MB-435 melanoma
[4] = system: SW-620 colon
[5] = system: MCF7 breast
[6] = system: HCT-116 colon
[7] = system: HCC-2998 colon
[8] = system: KM12 colon

Structure (SMILES)	growth [1]	growth [2]	growth [3]	growth [4]	growth [5]	growth [6]	growth [7]	growth [8]
C=CC1(C)C(O[Si](C)(C)C(C)(C)C)CC2C3OC(=O)NC31c1cccc3c1[C@H](C(=O)N3C)C2(C)C (some centres undefined)	23.8%	53.8%	56.2%	64.6%	27.7%	38.6%	69.1%	50.5%
CCOc1ccc(NC(=O)c2cc(OC)c(OC)c(OC)c2)cc1	37.2%	44.5%	-10.9% (active)	31.6%	20.8%	18%	55.5%	22.8%
COc1cc(/C=N/Nc2ccccc2F)cc(OC)c1OC	67.7%	96%	94.3%	93.6%	78.3%	84.5%	108%	86.3%
CC12CCC(/C(=C/NNc3ccc([N+](=O)[O-])cc3[N+](=O)[O-])C1=O)C2(C)C (centres undefined)	56.8%	69.4%	70.5%	64.8%	50.6%	50.7%	93.4%	90.7%
N#C/C(=C\c1ccc(-c2ccc(Cl)cc2)o1)c1ccc(Cl)cc1	51.2%	79.5%	85.1%	66.2%	62.1%	12.7%	96.4%	88.9%
Nc1c(C(=O)Nc2ccccn2)sc2nc3c(cc12)C(O)CCC3 (centres undefined)	15%	58.2%	-44.6% (active)	21.8%	13.2%	30.5%	70.7%	18.3%
COc1ccc(NC(=O)c2ccc(C(=O)Nc3ccc(OC)cc3OC)cc2)c(OC)c1	71.9%	43.6%	93.3%	97.9%	75.2%	78.1%	72.2%	103%
COc1ccc(C2C(C#N)=C(N)Oc3c2sc2c(Br)cccc32)cc1 (centres undefined)	27.2%	34.4%	-18.1% (active)	32%	13.1%	22.4%	56.8%	27.5%
COc1cc(/C=C\c2cc(/C=C\c3ccc(O)c(OC)c3)n(C(=O)CNc3ccc(Cl)cc3)n2)ccc1O	31%	24.3%	-7.11% (active)	24.9%	13.8%	7.69% (active)	48.6%	20.2%
C=C1C(=O)O[C@H]2[C@H]1CC/C(COC(=O)/C=C\C(=O)NCc1ccc(Cn3c(=O)sn(-c4ccccc4)c3=O)cc1)=C\CC[C@@]1(C)O[C@@H]21	67.9%	93.5%	67.7%	19.9%	53.7%	33.6%	105%	106%
CCOC(=O)c1cn2ncnc(Oc3ccc(NC(=O)NC4CC4)c(F)c3)c2c1C	93.8%	103%	95.9%	96.2%	92.6%	76.9%	110%	101%
O=C1C(Cl)=C(NCCN2CCOCC2)C(=O)c2ncccc21	-40.8% (active)	-91.5% (active)	102%	-29.5% (active)	-50% (active)	-51.9% (active)	31.8%	62.9%
N#Cc1c(-c2ccccc2)nc2c(c(-c3ccccc3)nn2-c2ccccc2)c1-c1ccc(N2CCOCC2)cc1	96.7%	99.8%	90.5%	45.6%	57.6%	65.5%	107%	95.7%
COc1ccc(OC)c(Nc2nnc(-c3ccc(Cl)cc3)o2)c1	59.9%	81.9%	84.6%	86.2%	91.6%	31.1%	104%	66.4%
Oc1c(I)cc(-c2nc3ccccc3s2)cc1CN(Cc1ccccn1)Cc1ccccn1	17%	22%	33.3%	21.3%	13.7%	16.1%	9.25% (active)	28.4%
CCN(CCO)CC(C)Nc1ccc([N+](=O)[O-])c2sc3ccccc3c(=O)c12 (centres undefined)	39.9%	58.9%	23.5%	18.6%	13.1%	11.8%	38.6%	37.9%
Cn1cc(C(=O)c2nc(-c3c[nH]c4ccc(Br)cc34)no2)c2cc(Br)ccc21	71.8%	79%	63.3%	-2.17% (active)	38.8%	63.5%	103%	55.2%
COc1ccc(/C=C/C(=O)c2cc3c(N)c(C(=O)Nc4ccccc4C)sc3nc2C)cc1	39.9%	29.7%	-39.6% (active)	14.9%	9.36% (active)	14.7%	15.4%	10.6%
Cc1cc(N2CCCCC2)nc(N2CCN(CC(=O)Nc3ccc4c(ccn4Cc4ccccc4)c3)CC2)n1	32.8%	82.7%	77.8%	73.6%	44.4%	43.6%	93.3%	49.1%
O=C(CN1CCN(c2cc3c(cc2F)c(=O)c(C(=O)O)cn3C2CC2)CC1)N/N=C/c1ccncc1	96.8%	95.7%	97.5%	97.4%	92.4%	104%	110%	101%
CCN(CC)c1ccc(N2C(=O)/C(=C/c3cccs3)SC2=S)cc1	83%	102%	95.4%	103%	89.9%	95.9%	110%	100%
C=C(C)[C@@H]1CC[C@]2(CO)CC[C@]3(C)[C@H](CC[C@@H]4[C@@]5(C)CCC(NCCc6ccc(O)cc6)C(C)(C)[C@@H]5CC[C@]43C)[C@@H]12 (some centres undefined)	-66.3% (active)	33.9%	-92.4% (active)	-80% (active)	-77.9% (active)	-89.9% (active)	-90.1% (active)	-84% (active)
COc1cc(C(=O)/C=C/c2ccc(N3CCN(C)CC3)cc2)cc(OC)c1OC	95.8%	100%	95.5%	88%	96%	104%	101%	99.3%
CCN(CC)c1ccc(/C=C\c2cc(C)c3cc(C)ccc3n2)cc1	-22.3% (active)	-11.5% (active)	3.36% (active)	23.1%	19.9%	6.6% (active)	13.6%	27.1%
COc1ccc(Cc2cnc(NC(=O)c3sc4ccccc4c3Cl)s2)cc1	34.5%	34.7%	-39.1% (active)	25%	17.5%	15.1%	25.6%	16.7%
O=C1c2cccnc2C(=O)c2c1c(C(=O)OCCCN1CCCCC1)c1ccccn21	24%	-24.1% (active)	-41.5% (active)	-60.1% (active)	-42% (active)	-20.3% (active)	-35.7% (active)	-33.2% (active)
Brc1ccc(-c2cnc3nonc3n2)cc1	69.7%	115%	3.37% (active)	77.6%	28.2%	60%	91.3%	78.2%
COc1ccc2nc3cc(Cl)ccc3c(NCCN)c2c1	-72.3% (active)	-45.7% (active)	-90.2% (active)	-68.9% (active)	-70.2% (active)	-73.2% (active)	-73.2% (active)	-64% (active)
